For assay [1], the target named is Sentrin-specific protease 8 (Homo sapiens) (UniProt Q96LD8). Nature of the assay: human SENP8 peptidase blockers, hit retest – biochemical, luminescence, single concentration, confirmation (AID 488912;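 active = mean inhibition across replicates above about 50%, limit read from the data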). The note with it: Recombinant SENP8, Z-RLRGG-aminoluciferin luminescence, 60 min; at 12.5 µM; active compounds read high.
The target of assay [2] is Sentrin-specific protease 6 (Homo sapiens) (UniProt Q9GZR1). Nature of the assay: inhibition of human SENP6 catalytic domain – biochemical, luminescence, single concentration, confirmation (AID 488915). The note with it: recombinant SENP6, Z-RLRGG-aminoluciferin luminescence; at 12.5 µM; active compounds read high.
Sentrin-specific protease 6 (Homo sapiens), sequence (Q9GZR1 628-1112 limits assumed): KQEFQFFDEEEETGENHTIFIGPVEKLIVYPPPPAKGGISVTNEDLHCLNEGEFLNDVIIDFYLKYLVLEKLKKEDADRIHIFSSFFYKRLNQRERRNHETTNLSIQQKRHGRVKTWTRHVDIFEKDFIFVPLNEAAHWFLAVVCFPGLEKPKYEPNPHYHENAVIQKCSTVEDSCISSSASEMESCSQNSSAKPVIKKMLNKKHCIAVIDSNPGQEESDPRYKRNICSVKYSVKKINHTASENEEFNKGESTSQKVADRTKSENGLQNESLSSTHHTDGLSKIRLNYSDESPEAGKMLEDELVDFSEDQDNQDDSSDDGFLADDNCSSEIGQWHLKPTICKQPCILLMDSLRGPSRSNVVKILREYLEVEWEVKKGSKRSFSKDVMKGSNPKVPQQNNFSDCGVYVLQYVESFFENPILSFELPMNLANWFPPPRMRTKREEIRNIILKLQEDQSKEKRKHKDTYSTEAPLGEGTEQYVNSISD
Assay [3] deals with Sentrin-specific protease 7 (Homo sapiens) (UniProt Q9BQF6). Nature of the assay: human SENP7 peptidase blockers, hit retest – biochemical, luminescence, single concentration, confirmation (AID 488917). The note with it: recombinant SENP7, Z-RLRGG-aminoluciferin luminescence, 40 min; at 12.5 µM; active compounds read high.
Sentrin-specific protease 7 (Homo sapiens), sequence (Q9BQF6 706-1050 limits assumed): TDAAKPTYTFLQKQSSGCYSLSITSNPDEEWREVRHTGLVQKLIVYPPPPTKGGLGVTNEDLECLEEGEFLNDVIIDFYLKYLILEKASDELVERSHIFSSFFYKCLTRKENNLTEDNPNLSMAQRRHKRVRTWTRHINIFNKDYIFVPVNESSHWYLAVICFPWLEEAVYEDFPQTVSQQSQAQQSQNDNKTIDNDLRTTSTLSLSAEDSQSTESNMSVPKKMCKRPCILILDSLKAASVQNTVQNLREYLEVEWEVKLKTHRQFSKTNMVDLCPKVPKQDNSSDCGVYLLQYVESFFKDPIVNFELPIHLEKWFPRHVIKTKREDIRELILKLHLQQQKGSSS
The target in another assay is Caspase-3 (Homo sapiens) (UniProt P42574). Nature of the assay: human caspase-3 activity blockade, out-of-family – biochemical, single concentration, selectivity assay for SENP inhibitor project, confirmation (AID 488918;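 active = mean inhibition above about 50%, limit read from the data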;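 also: plate controls were enzyme with DMSO for no effect and wells without caspase-3 for full effect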). The conditions noted are these: purified caspase-3, Z-DEVD-aminoluciferin luminescence, 60 min; at 12.5 µM; active compounds read high.
Caspase-3 (Homo sapiens), sequence (P42574 28-227 limits assumed): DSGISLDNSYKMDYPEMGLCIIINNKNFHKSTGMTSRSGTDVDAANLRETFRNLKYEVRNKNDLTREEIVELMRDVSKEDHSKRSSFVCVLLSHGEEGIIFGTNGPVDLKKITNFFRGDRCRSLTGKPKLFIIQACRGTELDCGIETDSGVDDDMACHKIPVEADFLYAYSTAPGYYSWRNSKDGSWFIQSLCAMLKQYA
Assay [4] is described as follows: Ultra-Glo luciferase signal interference – biochemical, single concentration, SENP8 reaction pre-completed, artefact control for SENP inhibitor project, confirmation (AID 488919;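 active = mean inhibition above about 50% when retested at one dose, limit read from the data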;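 also: plate controls were DMSO wells with completed reaction for no effect and substrate without enzyme for full effect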). The note with it: Pre-incubated SENP8/Z-RLRGG-aminoluciferin, luciferase luminescence interference; at 12.5 µM; active compounds read high.

The list shows a part of the results. A number with no mark means an inactive call. The source made the active and inactive calls.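 The calls were made as follows, unless noted: active = mean inhibition above about 50% in the one-dose retest (limit read from the data); inactive = the rest.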

Sentrin-specific protease 8 (Homo sapiens), sequence (Q96LD8 whole entry, looked up, the tested form may be a part): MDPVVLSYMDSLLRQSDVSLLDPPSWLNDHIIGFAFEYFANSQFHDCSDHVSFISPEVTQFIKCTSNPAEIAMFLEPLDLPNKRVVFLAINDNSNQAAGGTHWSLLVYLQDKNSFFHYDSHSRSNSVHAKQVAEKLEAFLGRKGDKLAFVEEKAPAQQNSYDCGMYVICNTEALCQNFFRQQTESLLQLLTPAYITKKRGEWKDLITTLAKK

Consider `Cc1cccc(OC(=O)c2sc3ncn(C)c(=O)c3c2C)c1`, for which the inhibition in assay [1] was 1.1%; in assay [2], 0.1%; in assay [3], 17.1%; in the assay with Caspase-3 (Homo sapiens) it was 14.4%; in assay [4] it was -2.4%.

Turning to `Cc1ccc(S(=O)(=O)C(C#N)c2nc3ccccc3nc2N2CCCC2)cc1C` (stereo not given), the inhibition in assay [1] is 6.9%; in assay [2], 9.5%; in assay [3], 4.3%; with Caspase-3 (Homo sapiens), 4.2%; in assay [4], 3%.

With `CCOc1ccc2nc(C(=O)N3CCCC(C)C3)sc2c1` (stereo not given), the inhibition in assay [1] is 59.3% (active); in assay [2] it was 68.3% (active); in assay [3], 86.3% (active); with Caspase-3 (Homo sapiens), 62.5% (active); in assay [4], 66.4% (active).

As for `O=c1c(-c2cccc(Cl)c2)c[nH]n1-c1ccccc1`, the inhibition in assay [1] is 63.9% (active); in assay [2], 61.4% (active); in assay [3], 80.8% (active); with Caspase-3 (Homo sapiens), 76.2% (active); in assay [4], 63.8% (active).

Consider `CCC(=O)Nc1ccc(C(=O)Nc2cccc(OC)c2)cc1`, for which the inhibition in assay [1] is 42.4%; in assay [2], 39%; in assay [3], 71.9% (active); with Caspase-3 (Homo sapiens), 69.1% (active); in assay [4] it was 52.9% (active).

Consider `CCNc1nc(N)nc(Oc2ccc(OCC)nn2)n1`, for which the inhibition is 6.2% in assay [1]; 8.1% in assay [2]; -2% in assay [3]; 3.8% with Caspase-3 (Homo sapiens); 0.2% in assay [4].

With `Clc1ccc(Nc2ccc3ccccc3n2)cc1`, the inhibition in assay [1] was 87.7% (active); in assay [2] it was 88.2% (active); in assay [3] it was 97.8% (active); in the assay with Caspase-3 (Homo sapiens), 48.8%; in assay [4], 71.2% (active).

On to `O=C(Nc1ccccc1F)c1ccc2c(c1)OCO2`, for which the inhibition in assay [1] is 72% (active); in assay [2], 66.7% (active); in assay [3], 90.9% (active); in the assay with Caspase-3 (Homo sapiens), 89.4% (active); in assay [4], 69.1% (active).

Regarding `Oc1ccc(N=Nc2nccs2)c(O)c1`, the inhibition in assay [1] is 82.3% (active); in assay [2] it was 80.3% (active); in assay [3], 93.9% (active); with Caspase-3 (Homo sapiens) it was 90.8% (active); in assay [4], 82.8% (active).

As to `Cc1ccccc1Nc1nc(-c2cccnc2)cs1`, the inhibition in assay [1] was 70.3% (active); in assay [2] it was 66.9% (active); in assay [3] it was 86.9% (active); with Caspase-3 (Homo sapiens), 52.8% (active); in assay [4], 69.4% (active).

Consider `COc1ccccc1OCc1nc2ccccc2s1`, for which the inhibition was 96.7% (active) in assay [1]; 97.3% (active) in assay [2]; 102% (active) in assay [3]; 96% (active) with Caspase-3 (Homo sapiens); 95.3% (active) in assay [4].

Take `Nc1ccc(-c2nnc(-c3ccc(-c4ccccc4)cc3)o2)cc1`: the inhibition in assay [1] is 11.8%; in assay [2], 10.8%; in assay [3], 32.4%; with Caspase-3 (Homo sapiens) it was 6.5%; in assay [4], -0.8%.

For `C/C(=C\C(=O)c1ccccc1)Nc1cccc(O)c1`, the inhibition in assay [1] is 43.1%; in assay [2] it was 47.3%; in assay [3], 82.2% (active); with Caspase-3 (Homo sapiens) it was 39.4%; in assay [4], 66.4% (active).

As to `COC(=O)c1ccc(NCC(=O)c2ccccc2)cc1`, the inhibition was 10.5% in assay [1]; 97.3% (active) in assay [2]; 103% (active) in assay [3]; 96% (active) in the assay with Caspase-3 (Homo sapiens); 60.5% (active) in assay [4].

Take `Cc1cccc(/C=N/NC(=O)CNc2cccc3ccccc23)n1`: the inhibition in assay [1] was 13.1%; in assay [2], 12.9%; in assay [3] it was 3.9%; with Caspase-3 (Homo sapiens), -0.3%; in assay [4] it was 1.6%.

Regarding `Cc1cc(NC(=O)Nc2ccccc2[N+](=O)[O-])no1`, the inhibition in assay [1] was 46%; in assay [2] it was 40.1%; in assay [3] it was 77.2% (active); with Caspase-3 (Homo sapiens), 70.8% (active); in assay [4] it was 41.3%.

For `CCOc1ccc(N/C=C/C(=O)c2ccccc2)cc1`, the inhibition is 10.5% in assay [1]; 94.9% (active) in assay [2]; 63.3% (active) in assay [3]; 81.1% (active) with Caspase-3 (Homo sapiens); 19.3% in assay [4].

Take `COc1ccc(CNC(=O)COc2ccccc2C(=O)c2cnn(-c3ccccc3)c2)cc1OC`: the inhibition was 77.7% (active) in assay [1]; 76.1% (active) in assay [2]; 89.2% (active) in assay [3]; 61.9% (active) in the assay with Caspase-3 (Homo sapiens); 65.5% (active) in assay [4].

Turning to `Brc1ccc2nc(N3CCCC3)sc2c1`, the inhibition in assay [1] was 83.5% (active); in assay [2], 95.8% (active); in assay [3], 102% (active); with Caspase-3 (Homo sapiens), 81.3% (active); in assay [4], 38.6%.

For the compound `Cc1sc(NC(=O)c2ccc3ncsc3c2)c(C(N)=O)c1C`, the inhibition was -15.3% in assay [1]; -7.6% in assay [2]; -2.8% in assay [3]; 3.3% with Caspase-3 (Homo sapiens); -10.5% in assay [4].

On to `O=C1C(=O)N(CCCN2CCOCC2)C(c2ccc([N+](=O)[O-])cc2)/C1=C(\O)c1ccc2c(c1)OCCO2` (stereo not given), for which the inhibition in assay [1] was -13.1%; in assay [2], -8.9%; in assay [3] it was -9%; with Caspase-3 (Homo sapiens), -4.4%; in assay [4], -12.5%.

Turning to `CCC(=O)NC(Nc1cc(C)ccn1)(C(F)(F)F)C(F)(F)F`, the inhibition in assay [1] is -4.5%; in assay [2], -2.4%; in assay [3], -0.5%; with Caspase-3 (Homo sapiens), 8.4%; in assay [4], 4.2%.

As to `CC(C)Cc1cc(C(=O)Nc2cc(Br)ccc2O)no1`, the inhibition in assay [1] is 6%; in assay [2], 21.4%; in assay [3], 28.9%; in the assay with Caspase-3 (Homo sapiens) it was 15.4%; in assay [4], 7.1%.

Turning to `Cc1c(Cl)cccc1NC(=O)Nc1ccc(C(=O)N2CCCC2)cc1`, the inhibition is 20.5% in assay [1]; 43% in assay [2]; 77.1% (active) in assay [3]; 60.3% (active) with Caspase-3 (Homo sapiens); 11.4% in assay [4].

Consider `CC(C)CCNC(=O)c1ccc2c(Cl)c3c(nc2c1)CCC3`, for which the inhibition in assay [1] was 84.1% (active); in assay [2] it was 88.3% (active); in assay [3], 97.4% (active); in the assay with Caspase-3 (Homo sapiens) it was 57.1% (active); in assay [4], 52.5% (active).

The inhibition is the relative decrease from the control value, in per cent.
